Source: PubChem BioAssay (NCI)
Compounds without any hit were thinned out: in the full panel of roughly 79,000, 15% have a hit. The source made the active and inactive calls. No stated cut-off is given here; in the data, active means growth inhibition above about 70%; inactive means the rest.

What was measured:
[1] = NCI Yeast Anticancer Drug Screen. Data for the rad50 strain (AID 155);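 further: 0% = growth of vehicle-only cultures of the same strain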; settings: S. cerevisiae rad50 strain growth inhibition, active compounds read high
Outline: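 Genetically altered yeast (DNA repair pathway); compound treatment; growth inhibition vs vehicle ctrl.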

[2] = NCI Yeast Anticancer Drug Screen. Data for the mec2-1 strain (AID 157); settings: S. cerevisiae mec2-1 strain, active compounds read high
Outline: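 Cells of the genetically defined mec2-1 yeast strain are incubated with test compound. Inhibition of growth is calculated against vehicle-treated controls.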

[3] = NCI Yeast Anticancer Drug Screen. Data for the sgs1 mgt1 strain (AID 161);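 further: 0% = growth of cultures given vehicle only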; settings: S. cerevisiae sgs1 mgt1 strain, active compounds read high
Outline: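 Genetically altered yeast, compound exposure, growth inhibition relative to vehicle.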

[4] = NCI Yeast Anticancer Drug Screen. Data for the cln2 rad14 strain (AID 165);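 further: 0% = growth equal to vehicle treated cultures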; settings: S. cerevisiae cln2 rad14 strain, active compounds read high
Outline: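 The screen exposed genetically defined yeast (cln2 rad14) to test compounds and scored growth inhibition relative to vehicle-treated controls.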

[5] = NCI Yeast Anticancer Drug Screen. Data for the bub3 strain (AID 167); settings: S. cerevisiae bub3 mutant strain, active compounds read high
Outline: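 Yeast carrying a defined mutation is treated with each compound, and growth is compared with that of vehicle-exposed cells to give inhibition.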

[6] = NCI Yeast Anticancer Drug Screen. Data for the mlh1 rad18 strain (AID 175); settings: S. cerevisiae mlh1 rad18 strain growth inhibition, active compounds read high
Outline: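 Compound-treated yeast growth, normalised to vehicle controls. Strain bears defined DNA repair mutations.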

[7] = at 5.0 µM (retest, dose inferred, filed as 0.5)
[8] = at 50.0 µM (retest, dose inferred, filed as 5.0)

Measured: growth inhibition

COc1ccc2c(c1)c1c(C)c3cnccc3c(C)c1n2CCCN
inactive: [1]; [7] 9% | [1]; [8] 44% | [2]; [7] 28% | [2]; [8] -17% | [2]; at 50.0 µM 27.9% | [3]; [7] 2% | [3]; [8] 13% | [3]; at 50.0 µM 29.3% | [4]; [7] 10% | [4]; [8] -9% | [4]; at 50.0 µM -24.1% | [5]; [7] 13% | [5]; [8] -10% | [5]; at 50.0 µM 46.1% | [6]; [7] 9% | [6]; [8] 18%
active: [1]; at 50.0 µM 74% | [6]; at 50.0 µM 77.5%

Cc1ccc(SCc2nc3ccccc3c(C)[n+]2[O-])cc1
inactive: [1]; [7] 2% | [1]; at 50.0 µM 32.6% | [2]; [7] 4% | [2]; at 50.0 µM 45.6% | [3]; [7] -7% | [3]; at 50.0 µM 55% | [4]; [7] 0% | [4]; [8] 53% | [4]; at 50.0 µM 38% | [5]; [7] -4% | [5]; at 50.0 µM 55.9% | [6]; [7] -7% | [6]; at 50.0 µM 56.7%
active: [1]; [8] 86% | [2]; [8] 86% | [3]; [8] 87% | [5]; [8] 76% | [6]; [8] 91%

C=CS(=O)(=O)Cc1ccc(Cl)cc1
inactive: [1]; [7] -126% | [2]; [7] -31% | [3]; [7] -33% | [4]; [7] -42% | [5]; [7] -48% | [6]; [7] -108%
active: [1]; [8] 91% | [1]; at 50.0 µM 98.6% | [2]; [8] 91% | [2]; at 50.0 µM 97.2% | [3]; [8] 91% | [3]; at 50.0 µM 94.2% | [4]; [8] 84% | [4]; at 50.0 µM 93.9% | [5]; [8] 94% | [5]; at 50.0 µM 97% | [6]; [8] 95% | [6]; at 50.0 µM 97.4%

O=c1cc(-c2ccccc2)oc2ccc(-c3ccc4oc(-c5ccccc5)cc(=O)c4c3)cc12
inactive: [1]; [7] 8% | [1]; [8] 40% | [1]; at 50.0 µM 37.3% | [2]; [7] 7% | [2]; [8] 16% | [2]; at 50.0 µM 40.6% | [3]; [7] -10% | [3]; at 50.0 µM 31.7% | [4]; [7] -1% | [4]; [8] 39% | [4]; at 50.0 µM 28.4% | [5]; [7] 5% | [5]; at 50.0 µM 59% | [6]; [7] 13% | [6]; [8] 25%
active: [3]; [8] 82% | [5]; [8] 89% | [6]; at 50.0 µM 87.8%

COC1OC(=O)CC1C1CC=C2C3CCC4CC(O)CCC4(C)C3CCC21C (stereo not given)
active: [1]; at 50.0 µM 83.3% | [2]; [8] 85% | [2]; at 50.0 µM 74.4% | [3]; [8] 86% | [3]; at 50.0 µM 95% | [4]; [8] 77% | [5]; [8] 73% | [6]; [8] 92% | [6]; at 50.0 µM 88.4%
inactive: [1]; [7] 1% | [1]; [8] 44% | [2]; [7] 3% | [3]; [7] -22% | [4]; [7] -8% | [4]; at 50.0 µM 62.6% | [5]; [7] -9% | [5]; at 50.0 µM 64.8% | [6]; [7] -5%

COC12C(COC(N)=O)C3=C(C(=O)C(C)=C(N)C3=O)N1CC1C2N1C(=O)c1ccc(Cl)c(Cl)c1 (stereo not given)
inactive: [1]; [7] 32% | [2]; [7] 29% | [3]; [7] 12% | [4]; [7] 11% | [5]; [7] 22% | [6]; [7] 37%
active: [1]; [8] 93% | [1]; at 50.0 µM 82.2% | [2]; [8] 96% | [2]; at 50.0 µM 85.3% | [3]; [8] 95% | [3]; at 50.0 µM 89.2% | [4]; [8] 94% | [4]; at 50.0 µM 80.5% | [5]; [8] 95% | [5]; at 50.0 µM 83.8% | [6]; [8] 95% | [6]; at 50.0 µM 88%

COC(C(=O)O)c1ccccc1 (stereo not given)
inactive: [1]; [7] -1% | [1]; [8] 9% | [2]; [7] -1% | [2]; [8] -3% | [2]; at 50.0 µM 8.9% | [3]; [7] -2% | [3]; [8] -2% | [4]; [7] 1% | [4]; [8] -5% | [4]; at 50.0 µM -1.95% | [5]; [7] -2% | [5]; [8] 1% | [5]; at 50.0 µM 47.1% | [6]; [7] -3% | [6]; [8] 0%
active: [1]; at 50.0 µM 75% | [3]; at 50.0 µM 74.8% | [6]; at 50.0 µM 79.5%

COC(=O)/C(=C/c1ccc(/C=C(/C(=O)O)c2ccc(OC)cc2)o1)c1ccccc1
active: [1]; [8] 99% | [2]; [8] 99% | [3]; [8] 99% | [4]; [8] 99% | [5]; [8] 99% | [6]; [8] 99%
inactive: [1]; [7] 3% | [1]; at 50.0 µM 8.35% | [2]; [7] 2% | [2]; at 50.0 µM 10.8% | [3]; [7] 0% | [3]; at 50.0 µM -3.5% | [4]; [7] 15% | [4]; at 50.0 µM 11.6% | [5]; [7] 0% | [5]; at 50.0 µM 1.7% | [6]; [7] 3% | [6]; at 50.0 µM 30.8%

O=C(O)/C(=C\c1ccc(Cl)cc1)c1ccc(C(F)(F)F)cc1[N+](=O)[O-]
inactive: [1]; [7] 11% | [2]; [7] 8% | [3]; [7] 0% | [4]; [7] 21% | [5]; [7] 18% | [6]; [7] 25%
active: [1]; [8] 76% | [1]; at 50.0 µM 94.1% | [2]; [8] 90% | [2]; at 50.0 µM 97.5% | [3]; [8] 91% | [3]; at 50.0 µM 96% | [4]; [8] 84% | [4]; at 50.0 µM 97.6% | [5]; [8] 84% | [5]; at 50.0 µM 96.8% | [6]; [8] 93% | [6]; at 50.0 µM 98.2%

CCN(CC)Cc1ccc(Nc2cc(C)nc(/N=C(\N)Nc3ccc(Cl)c(Cl)c3)n2)cc1
inactive: [1]; [7] 66% | [2]; [7] 55% | [3]; [7] 59% | [4]; [7] 11% | [5]; [7] 7% | [6]; [7] 55%
active: [1]; [8] 97% | [1]; at 50.0 µM 97.3% | [2]; [8] 98% | [2]; at 50.0 µM 95.3% | [3]; [8] 98% | [3]; at 50.0 µM 98.1% | [4]; [8] 97% | [4]; at 50.0 µM 82.5% | [5]; [8] 98% | [5]; at 50.0 µM 94.2% | [6]; [8] 98% | [6]; at 50.0 µM 97.3%
